Growth data for 40 compounds are collected here from PubChem BioAssay (NCI).

The panel holds about 83,000 compounds, 20% with a hit somewhere; the sample as a whole holds those more often.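 In brief: 96-well plates, 48 h treatment, single concentration, percent growth endpoint.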 The source made the active and inactive calls.

For the assay, the system named is LOX IMVI melanoma. Put plainly: NCI-60 one-dose screen, 48 h (100 = growth as untreated, 0 = no growth, -100 = all killed). The settings on record: 10 µM unless noted. As to the method: Growth inhibition of the LOX IMVI human tumor cell line is measured as a screen for anti-cancer activity. Cells are grown in 96 well plates and exposed to the test compound for 48 hours. Compounds are tested at a single concentration, which is 10^-5 M for most compounds. The reported endpoint is percent growth (GI% or GIPRCNT), where numbers from 0 - 100% represent growth inhibition, and numbers from -100% - 0 represent cell death. For example, a value of 40 represents 60% growth inhibition. A value of 0 means no net growth occurred over the course of the experiment. A value of -40 indicates 40% of cells at the beginning of the experiment died by the end of the experiment. A value of -100 means all cells are dead at the end of the experiment.
NCI-60 Human Tumor Cell Lines Screen was performed using the standard one-dose NCI protocol, which is described in more detail at https://dtp.cancer.gov/discovery_development/nci-60/default.htm.
Compounds with GIPRCNT values below 10 were considered active. Activity score was based on GIPRCNT using the following formula: […]
Score is 0 for GIPRCNT values of 100 or above, 50 for GIPRCNT values of 0, and 100 for GIPRCNT values of -100.
For the compound `CCOC(=O)c1sc(-c2ccc(OS(=O)(=O)c3cccs3)c(C=O)c2)nc1C`, the growth is -48.2% (active). The same measure for `Cc1cccc(NC(=O)c2sc3nc4c(cc3c2N)CCCC4)c1C`: 42.3% (inactive); for `O=NN(Cc1cccnc1)C(=O)NC1CCCCC1`: 103% (inactive).

Take `O=c1oc2ccc(Br)cc2c(=O)n1-c1ccc(F)cc1F`: the growth was 12.6% (inactive). Take `O=C(NC(=S)Nc1cccc(NC(=S)NC(=O)c2ccccc2)c1)c1ccccc1`: the growth was 71% (inactive). Take `COC(=O)/C(CCC=C(C)C)=C1\[C@@H](OC(C)=O)C[C@@]2(C)[C@H]1C[C@@H](O)[C@H]1[C@@]3(C)CC[C@H](NC(=O)c4cnccn4)[C@@H](C)[C@@H]3CC[C@@]12C`: the growth was 93.5% (inactive). The same measure for `COc1ccc(C2=C(c3cccc(OC)c3)C(=O)c3ccc(C)nc3C2=O)cc1`: 30.6% (inactive); for `O=C(Nc1ccc(Cl)cc1F)c1cc(Br)ccc1O`: 16.1% (inactive); for `Cc1ccc2[nH]c(=O)cc(-n3nncc3Cn3c4ccccc4c4ccccc43)c2c1`: 98.2% (inactive). Next, `O=C(Cc1ccccc1)NC(c1ccc(Cl)cc1)c1c(O)ccc2ccccc12` (stereo not given): 10.4% (inactive); `Cc1nc(Nc2cn[nH]c2C(=O)Nc2ccc(CN3CCN(C)CC3)cc2)c2ccsc2n1`: 72.8% (inactive). Next, `COC(=O)c1c2c(c(C)[n+]([O-])c1C)C(=O)C(NCc1ccc(Br)cc1)=CC2=O`: 16.9% (inactive); `NCCOc1ncccc1/C=C1\c2ccccc2-c2ccc([N+](=O)[O-])cc21`: -91.1% (active); `O=C(N/N=C/c1ccccc1Cl)C(=O)Nc1cccc(C(F)(F)F)c1`: 94.9% (inactive). On to `NC1(N2SC(S)=C3CCCC=C32)CCCCC1`, for which the growth was 94.7% (inactive). Consider `O=C1NC(=O)C(=Cc2cn(Cc3cn(Cc4ccc(Cl)cc4Cl)nn3)c3ccccc23)C(=O)N1`, for which the growth is 80.1% (inactive). As to `COc1cc2c(cc1OC)C(=O)C(CC1CCN(C(=O)Nc3ccc(C)cc3)CC1)C2` (stereo not given), the growth is 96.9% (inactive). Next, `COc1cc(/C=C/C(=O)c2ccc(Nc3nc(NCCO)nc(N4CCOCC4)n3)cc2)cc(OC)c1OC`: 11.1% (inactive); `COc1cccc(/C=C/C(=O)c2c(C)nc3ccccc3c2/C=C/c2ccccc2)c1OC`: -59.4% (active). Next, `O=c1oc2ccc(I)cc2c(=O)n1-c1ccc(I)cc1F`: 4.98% (active). Next, `O=c1c2cc(F)ccc2sc2c(Nc3ccncc3)nc3ccccc3c12`: -66.7% (active); `COc1ccc(C2=Nn3c(NN)nnc3SC2)cc1`: 99.9% (inactive). As for `O=C(/C=C/c1ccc(C(F)(F)F)cc1)c1ccc(Nc2nc(NCCO)nc(N3CCOCC3)n2)cc1`, the growth was 3.82% (active). The same measure for `COc1ccc(/C=C/C(=O)c2c(C)nc3ccccc3c2/C=C/c2ccccc2)cc1O`: 33% (inactive); for `O=C(CN1C(=O)/C(=C\c2ccc(Cl)cc2)SC1=S)Nc1ncc(Cc2ccc(Cl)cc2)s1`: 92.9% (inactive); for `CCOc1ccc(Nc2ccnc3cc(Cl)ccc23)cc1`: -22.3% (active). The same measure for `CC[C@H](C)[C@@H](C(=O)OC)n1cc(CNC(=O)[C@@H](Cc2ccccc2)NC(=O)OCc2ccccc2)nn1`: 99.5% (inactive); for `O=C(O)CCC(=O)c1ccc(C2CCCCCC2)cc1`: 99% (inactive).

Take `COc1cc(-c2c3c(cn2S(=O)(=O)c2ccccc2)-c2nc(N)sc2CC3)cc(OC)c1OC`: the growth is 38.4% (inactive).

Regarding `COC(=O)/C(CCC=C(C)C)=C1\[C@@H](OC(C)=O)C[C@@]2(C)[C@H]1C[C@@H](O)[C@H]1[C@@]3(C)CC[C@H](NCCCNCCCCNCCCN)[C@@H](C)[C@@H]3CC[C@@]12C`, the growth was 52.9% (inactive). The same measure for `COc1cc2nc(-c3cccc4cccnc34)nc(NC3CCN(Cc4ccccc4)CC3)c2cc1OC`: -82.3% (active). The same measure for `CC(C)Cn1c2c(c(=S)[nH]c1=O)CCC2`: 101% (inactive).

Regarding `CCn1c(-c2nonc2Nc2ccc(OC)cc2)nc2ccccc21`, the growth was 107% (inactive).

For `O=C1/C=C/[C@@H](O)[C@@H]2C[C@@H](O)C[C@H]2/C=C/CCCCO1`, the growth was 1.64% (active). Consider `CN1C(=O)N(C)C2Nn3c(s/c(=C\c4ccc(Cl)cc4Cl)c3=O)=NC21` (stereo not given), for which the growth is 58.3% (inactive).

As for `CCOC(=O)c1cc2c(n1Cc1ccccc1OC)-c1oncc1CCC2`, the growth is 45.5% (inactive). Next, `CN1C(=O)N(C)C2C1NN=c1s/c(=C\c3ccc(Cl)cc3Cl)c(=O)n12` (stereo not given): 19.7% (inactive). Next, `CCN1CCN(C(=S)SCC(=O)Nc2nc3ccc(C)cc3s2)CC1`: 3.49% (active); `CN1CCN(Cc2ccc(C(=O)Nc3cncc(C#Cc4cnc(N)c5ccccc45)c3)cc2C(F)(F)F)CC1`: -92.4% (active).

Consider `N#C/C(=C1\SC(=O)CN1c1ccccc1)c1nc2ccccc2s1`, for which the growth was 88.3% (inactive).
